Measured values: PubChem BioAssay
Values without a mark were called inactive. Calls of active or inactive are those of the source.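 Rule for the calls: active = inhibition above the hit cutoff set in the earlier primary screen (cut at about 27% in these data); inactive = the rest.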

What follows are compounds tested against Protein phosphatase methylesterase 1 (Homo sapiens) (UniProt Q9Y570) (assay: human PME-1 methylesterase inhibition confirmation – biochemical, fluorescence polarization, FP-Rh probe, triplicate (AID 2171;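 note: 0% = enzyme with DMSO and 100% = wells lacking PME-1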)). Conditions: recombinant PME-1, FP-Rh probe fluorescence polarization; at 5.9 µM; active compounds read high.
Sequence of Protein phosphatase methylesterase 1 (Homo sapiens) (Q9Y570 whole entry, looked up): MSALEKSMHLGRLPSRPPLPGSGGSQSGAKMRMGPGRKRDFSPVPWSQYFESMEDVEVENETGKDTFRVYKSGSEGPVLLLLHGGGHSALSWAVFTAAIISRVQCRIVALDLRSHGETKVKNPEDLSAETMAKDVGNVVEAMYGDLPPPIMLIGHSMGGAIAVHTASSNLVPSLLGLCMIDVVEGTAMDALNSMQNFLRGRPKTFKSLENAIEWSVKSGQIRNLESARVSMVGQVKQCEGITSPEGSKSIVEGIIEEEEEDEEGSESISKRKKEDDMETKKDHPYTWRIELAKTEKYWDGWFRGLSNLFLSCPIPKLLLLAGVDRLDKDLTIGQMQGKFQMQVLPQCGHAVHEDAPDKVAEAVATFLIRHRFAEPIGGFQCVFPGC

SMILES | inhibition
CCN(CC)C(=O)CSc1nc2c(sc(=S)n2-c2ccccc2)c(=O)n1Cc1ccco1 | 78.6% (active)
c1ccc(-c2ccc(C3CCCN3)cc2)cc1 (stereo not given) | 0.67%
O=S(=O)(c1ccc(-c2csc(Nc3ccc(Br)cc3)n2)cc1)N1CCCC1 | 16.5%
CC(C)N=c1cc2n(-c3ccc(Cl)cc3)c3ccccc3nc-2cc1Nc1ccc(Cl)cc1 | 17.7%
O=C1C2=C(Nc3ccccc3SC2c2ccco2)c2ccccc21 (stereo not given) | 5.92%
O=C(O)c1cccc(-c2ccc(/C=N/Nc3ccc([N+](=O)[O-])cc3)o2)c1 | 31.7% (active)
COc1ccc(-c2c/c(=N\c3nc(-c4ccccc4)c(C)s3)c3ccccc3o2)cc1O | 20.8%
COc1ccc(NS(=O)(=O)c2ccc3oc(Nc4ccc5c(c4)OCCO5)nc3c2)cc1 | 12.1%
Cc1c(Cl)cccc1Nc1nc(N)nc(CSc2nc3ccccc3s2)n1 | 25.1%
O=C(Nc1ccc([N+](=O)[O-])cc1)Nc1ccc2[nH]c(=O)[nH]c2c1 | -15.6%
CCC(=O)Oc1ccc(C/C(=N\O)c2ccc(O)cc2O)o1 | 43% (active)
Cc1ccc(Nc2cc(C)c3c(O)cccc3n2)cc1C | 26.7% (active)
Cc1noc(NS(=O)(=O)c2ccc(NC(=O)Nc3ccc(Cl)c(Cl)c3)cc2)c1C | -8.57%
O=C(OCCN(C1=NS(=O)(=O)c2ccccc21)c1ccc(Cl)cc1)c1ccco1 | 20.6%
Nc1ccc(Nc2nc3ccccc3[nH]2)cc1 | 43.7% (active)
